Values joined by “and” are separate entries in the source; they are usually repeats but may differ in a detail not shown here. Equal entries are not always repeated. Out of some 5,500 compounds screened, about 2,000 (36%) were called active. Roughly 18% stayed inconclusive and do not appear here. No stated cut-off is given here; in the data, active means normalized growth mostly below about 0.91 (no sharp cut-off); inconclusive means no clear call, values can overlap the other calls; inactive means mostly above about 0.92. This is one part of the list.
Assay: chemical genetic growth profiling, strain panel (AID 1159580);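 further: tested at 20 µM; growth read once vehicle control cultures reached saturation at 30 °C; 1 = growth at the plate median or of vehicle wells; lower values mean less growth of the strain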
Settings: S. cerevisiae deletion strains, growth OD

Measured: normalized growth

CC1(C)O[C@@H]2CC3C4C[C@H](F)C5=CC(=O)CC[C@]5(C)C4[C@@H](O)C[C@]3(C)[C@]2(C(=O)CO)O1 (stereo partly specified)
inactive: locus YAL013W, strain DEP1, hits give low values 1.02 | locus YAL021C, strain ccr4, hits give low values 0.971 | locus YAL026C, strain drs2, hits give low values 1.01 | locus YAL030W, strain snc1, hits give low values 1.01 | locus YBL061C, strain skt5, hits give low values 1.01 | locus YBR009C, strain hhf1, hits give low values 1 | locus YBR021W, strain FUR4, hits give low values 1.02 | locus YBR023C, strain chs3, hits give low values 1 | locus YBR171W, strain sec66, hits give low values 1.01 | locus YBR229C, strain ROT2, hits give low values 1.01 | locus YBR231C, strain swc5, hits give low values 1 | locus YBR279W, strain paf1, hits give low values 0.994 | locus YCL011C, strain gbp2, hits give low values 1 | locus YCL016C, strain dcc1, hits give low values 0.992 | locus YCL029C, strain bik1, hits give low values 1.01 | locus YCL069W, strain vba3, hits give low values 1 | locus YCR088W, strain abp1, hits give low values 1.01 | locus YDL005C, strain med2, hits give low values 1.03 | locus YDL035C, strain GPR1, hits give low values 1.01 | locus YDL040C, strain nat1, hits give low values 1.01 | locus YDL074C, strain BRE1, hits give low values 1.04 | locus YDL101C, strain DUN1, hits give low values 1.02 | locus YDL134C, strain PPH21, hits give low values 1.01 | locus YDL185W, strain tfp1, hits give low values 1.01 | locus YDL192W, strain arf1, hits give low values 1.01 | locus YDR001C, strain nth1, hits give low values 1 | locus YDR069C, strain doa4, hits give low values 1.01 | locus YDR101C, strain arx1, hits give low values 0.998 | locus YDR137W, strain rgp1, hits give low values 0.995 | locus YDR150W, strain NUM1, hits give low values 1.03 | locus YDR159W, strain sac3, hits give low values 0.939 | locus YDR162C, strain NBP2, hits give low values 1.03 | locus YDR195W, strain ref2 0.991 | locus YDR297W, strain sur2, hits give low values 1.01 | locus YDR318W, strain mcm21, hits give low values 0.999 | locus YDR334W, strain swr1, hits give low values 1.01 | locus YDR335W, strain msn5, hits give low values 1 | locus YDR388W, hits give low values 1.01 | locus YDR392W, strain spt3, hits give low values 0.931 | locus YDR502C, strain sam2, hits give low values 1 | locus YEL003W, strain gim4, hits give low values 0.999 | locus YEL037C, strain rad23, hits give low values 1.01 | locus YEL061C, strain CIN8 (second series), hits give low values 1.01 | locus YEL061C, strain CIN8, hits give low values 1.01 | locus YER015W, strain faa2, hits give low values 1.01 | locus YER016W, strain bim1, hits give low values 1 | locus YER110C, hits give low values 0.998 | locus YER111C, strain swi4, hits give low values 1 | locus YER155C, strain BEM2 (second series), hits give low values 1.03 | locus YER155C, strain BEM2, hits give low values 1 | locus YER167W, strain BCK2, hits give low values 1.01 | locus YFR010W, strain ubp6, hits give low values 1.01 | locus YGL078C, strain dbp3, hits give low values 0.995 | locus YGL086W, strain mad1, hits give low values 1 | locus YGL167C, strain pmr1, hits give low values 0.996 | locus YGL173C, strain kem1, hits give low values 1.02 | locus YGL227W, strain vid30, hits give low values 1 | locus YGL240W, strain doc1, hits give low values 1 | locus YGL248W, strain PDE1, hits give low values 1.01 | locus YGL253W, strain hxk2, hits give low values 1 | locus YGR078C, strain PAC10, hits give low values 1.02 | locus YGR135W, strain pre9, hits give low values 1 | locus YGR229C, strain SMI1, hits give low values 1.02 | locus YGR252W, strain gcn5, hits give low values 0.983 | locus YHR013C, strain ard1, hits give low values 0.994 | locus YHR027C, strain rpn1, hits give low values 1.02 | locus YHR030C, strain SLT2, hits give low values 1 and 1.02 | locus YHR079C, strain IRE1 (second series), hits give low values 0.999 | locus YHR079C, strain IRE1, hits give low values 1.03 | locus YHR094C, strain hxt1, hits give low values 1.01 | locus YHR129C, strain ARP1, hits give low values 1.01 | locus YHR142W, strain chs7, hits give low values 1 | locus YHR200W, strain rpn10, hits give low values 1.01 | locus YIL066C, strain RNR3, hits give low values 1 | locus YIL073C, strain SPO22, hits give low values 1.01 | locus YIL125W, strain kgd1, hits give low values 0.995 | locus YIR030C, strain dcg1, hits give low values 1.01 | locus YJL092W, strain hpr5, hits give low values 1.02 | locus YJL095W, strain BCK1 (second series), hits give low values 1.01 | locus YJL095W, strain BCK1, hits give low values 0.999 and 1.02 | locus YJL115W, strain asf1, hits give low values 1.01 | locus YJL129C, strain trk1, hits give low values 1.02 | locus YJL134W, strain LCB3, hits give low values 1.01 | locus YJL154C, strain vps35, hits give low values 1.01 | locus YJL164C, strain tpk1, hits give low values 0.982 | locus YJL166W, strain qcr8, hits give low values 1.01 | locus YJL168C, strain set2, hits give low values 1.01 | locus YJL187C, strain SWE1 (second series), hits give low values 1.01 | locus YJL187C, strain SWE1, hits give low values 1.01 | locus YJR043C, strain POL32, hits give low values 0.994 | locus YJR066W, strain TOR1, hits give low values 0.957
